From PubChem BioAssay (NCATS)
Inconclusive results are not listed. Calls of active or inactive are those of the source. Unless noted, the call rests on the fitted dose curve; in most records, active means well fitted curve in either direction with a large enough effect (not every such curve was filed as active); inconclusive means small, poorly fitted or top-dose-only effect, or another doubt; inactive means flat fitted curve, though single readings scatter.

Assays:
[1] = molecular target: Lysosomal acid glucosylceramidase (Homo sapiens) (UniProt P04062); assay: Glucocerebrosidase-p2 (AID 348; in the data active means potency below about 10 µM; further: potency means the concentration at half of the fitted maximal effect); conditions: purified GBA, blue fluorogenic substrate, 40 min
Outline: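 Compounds titrated from 0.6 nM upwards against 0.2 nM enzyme in pH 5.9 citric acid/KH2PO4, taurocholate, tween-20; blue fluorogenic substrate 80 uM, 40 min room temperature, stopped and read Ex 365/Em 440 for AC50.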

[2] = AP1 Signaling Pathway (AID 357); conditions: ME-180 AP-1-bla reporter, EGF-induced, beta-lactamase ratio, 5 h; at 7.69 µM (top of the series) unless noted; further: on the % scale 0 is the no-effect control and ±100 the full control effect
Outline: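 ME-180 cells with beta-lactamase reporter under AP-1 response element, stimulated with EC50 EGF; compounds tested in titration series, 5 h at 37 °C. CCF4 substrate added 2.5 h at room temperature; 460/530 nm emission ratio gave %activity and AC50.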

[3] = NFAT Signaling Pathway (AID 444); conditions: Jurkat NFAT-bla M1, carbachol, beta-lactamase ratio, 5 h; at 7.69 µM (top of the series) unless noted;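 further: carbachol stimulus at about its EC50 of 1 µM final; on the % scale 0 is the no-effect control and ±100 the full control effect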
Outline: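 Read-out: CCF4 FRET ratio (460 nm/530 nm) after 1 h RT dye loading, used for %activity and AC50 from titration series. Cells: Jurkat NFAT-β-lactamase/M1 line, treated with compound plus 1 uM carbachol for 5 h, 37 °C.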

[4] = Stat Signaling Pathway (AID 446); conditions: ME-180 SIE beta-lactamase reporter, IL-6 stimulated, 5 h; at 7.69 µM (top of the series) unless noted;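 further: ME-180 cervical cancer cells given 40 pM IL-6 alongside compound; SIE-controlled beta-lactamase reporter measured as 460/530 nm FRET emission ratio; on the % scale 0 is the no-effect control and ±100 the full control effect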
Outline: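 Reporter line: ME-180 cervical carcinoma, SIE-beta-lactamase. Treatment: compound with 40 pM IL-6, 5 hrs, 37 C, in low-serum OPTI-MEM with 10 mM HEPES pH 7.3. Detection: 460/530 nm fluorescence.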

[5] = molecular target: Glucocorticoid receptor (Homo sapiens) (UniProt P04150); assay: GR-EFC Redistribution (AID 451; calls by dose curve; further: potency means the concentration at half of the fitted maximal effect); conditions: CHO-K1 GR-EFC translocation, beta-gal luminescence, 2 h
Outline: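 Translocation of GR-ED fusion to nuclear EA restores b-gal, read by luminescence after 1 h room-temperature detection. Engineered CHO-K1 biosensor cells, 1,000/well, exposed 2 h at 37 C to titrations up to 46 uM final.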

[6] = molecular target: Mitogen-activated protein kinase 10 (Mus musculus) (UniProt Q61831); assay: JNK3 AlphaScreen Assay (AID 530); conditions: JNK3 lysate, c-Jun phosphorylation; series mostly up to 57.1 µM;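 further: kinase came from lysate of stimulated human HepG2 cells; signal reports phosphorylation of biotinylated GST-cJun 1-79 at Ser73 with 10 µM ATP; on the % scale 0 is the no-effect control and ±100 the full control effect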
Outline: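 Room-temperature AlphaScreen kinase assay; pre-activated HepG2 lysate as JNK3 source, biotin-GST-cJun(1-79) substrate, 10 uM ATP, compound 15 min preincubation.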

[7] = molecular target: 3',5'-cyclic-AMP phosphodiesterase 4B (Homo sapiens) (UniProt Q07343); assay: qHTS Assay for Inhibitors of PDE-IV (AID 607; active means well fitted activation curve with a large enough effect in the main read-out, with a control signal flat, not every such curve was filed as active; further: % of control where 0% means no effect); conditions: HEK293 ACTOne CNG channel cells, membrane potential fluorescence; series mostly up to 22.9 µM
Outline: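 Cell-based read-out of cAMP via a modified cyclic nucleotide-gated channel and membrane potential dye (535/590 nm) in HEK293 cells expressing PDE4 endogenously. Compounds tested up to 22.9 uM final; 100 uM RO 20-1724 reference.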

[8] = Primary qHTS for small molecule stabilizers of the endoplasmic reticulum resident proteome: Secreted ER Calcium Modulated Protein (SERCaMP) assay (AID 1508630; active means well fitted curve in the direction sought with a large enough effect; an effect the other way counts as inactive or inconclusive; further: on the % scale 0 is the no-effect control and ±100 the full control effect); conditions: SH-SY5Y GLuc-SERCaMP (Gaussia luciferase released on ER calcium loss) secretion, thapsigargin, luminescence; series mostly up to 38.4 µM
Outline: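 GLuc-SERCaMP-expressing SH-SY5Y cells, pretreated 16 h with compound, are challenged with thapsigargin to empty ER calcium stores; after 4 h, coelenterazine is added directly to the medium and luminescence is imaged.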

[9] = molecular target: Glucocorticoid receptor (Homo sapiens) (UniProt P04150); assay: GR-GFP Redistribution (AID 450;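 active means compounds whose dose series gives a full or clear partial fitted curve of increased nuclear translocation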; further: potency means the concentration at half of the fitted maximal effect); conditions: U2OS GR-GFP nuclear translocation, laser cytometry, 2 h
[10] = molecular target: Cytochrome P450 3A4 (Homo sapiens) (UniProt P08684); assay: qHTS Assay for Activators of Cytochrome P450 3A4 (AID 885; active means well fitted curve in the direction sought with a large enough effect; an effect the other way counts as inactive or inconclusive; further: nearly all actives have a fitted effect of over 65% in size); conditions: recombinant CYP3A4, Luciferin-PPXE luminescence, 60 min; series mostly up to 57.1 µM
Outline: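 Signal was normalized against complete inhibition by 57 uM ketoconazole. The reaction used 20nM CYP3A4 with 25uM Luciferin-PPXE, 10-min compound preincubation and a 60-min NADPH-supported step at RT.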

Chain of Glucocorticoid receptor (Homo sapiens) (P04150 whole entry, looked up, the tested form may be a part): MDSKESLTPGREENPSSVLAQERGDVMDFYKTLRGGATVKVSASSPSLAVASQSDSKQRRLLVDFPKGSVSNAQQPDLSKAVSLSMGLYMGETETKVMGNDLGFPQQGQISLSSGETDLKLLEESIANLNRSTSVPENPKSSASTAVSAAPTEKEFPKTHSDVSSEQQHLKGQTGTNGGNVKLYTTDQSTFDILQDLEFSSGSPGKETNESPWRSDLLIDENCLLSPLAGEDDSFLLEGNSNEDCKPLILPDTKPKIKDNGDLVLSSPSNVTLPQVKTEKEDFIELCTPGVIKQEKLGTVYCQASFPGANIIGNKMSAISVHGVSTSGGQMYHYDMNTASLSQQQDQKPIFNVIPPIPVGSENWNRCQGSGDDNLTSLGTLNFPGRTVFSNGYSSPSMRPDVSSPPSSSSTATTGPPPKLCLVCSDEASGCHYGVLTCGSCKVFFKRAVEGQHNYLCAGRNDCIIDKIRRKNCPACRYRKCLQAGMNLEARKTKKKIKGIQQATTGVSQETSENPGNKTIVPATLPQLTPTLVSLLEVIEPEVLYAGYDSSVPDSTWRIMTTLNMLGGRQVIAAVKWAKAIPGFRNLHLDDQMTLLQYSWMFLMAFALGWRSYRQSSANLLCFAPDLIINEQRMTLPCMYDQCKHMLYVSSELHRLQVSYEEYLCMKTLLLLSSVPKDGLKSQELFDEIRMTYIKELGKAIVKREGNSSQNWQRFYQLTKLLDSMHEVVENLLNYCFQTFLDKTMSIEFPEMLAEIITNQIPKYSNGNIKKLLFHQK
Chain of 3',5'-cyclic-AMP phosphodiesterase 4B (Homo sapiens) (Q07343 whole entry, looked up): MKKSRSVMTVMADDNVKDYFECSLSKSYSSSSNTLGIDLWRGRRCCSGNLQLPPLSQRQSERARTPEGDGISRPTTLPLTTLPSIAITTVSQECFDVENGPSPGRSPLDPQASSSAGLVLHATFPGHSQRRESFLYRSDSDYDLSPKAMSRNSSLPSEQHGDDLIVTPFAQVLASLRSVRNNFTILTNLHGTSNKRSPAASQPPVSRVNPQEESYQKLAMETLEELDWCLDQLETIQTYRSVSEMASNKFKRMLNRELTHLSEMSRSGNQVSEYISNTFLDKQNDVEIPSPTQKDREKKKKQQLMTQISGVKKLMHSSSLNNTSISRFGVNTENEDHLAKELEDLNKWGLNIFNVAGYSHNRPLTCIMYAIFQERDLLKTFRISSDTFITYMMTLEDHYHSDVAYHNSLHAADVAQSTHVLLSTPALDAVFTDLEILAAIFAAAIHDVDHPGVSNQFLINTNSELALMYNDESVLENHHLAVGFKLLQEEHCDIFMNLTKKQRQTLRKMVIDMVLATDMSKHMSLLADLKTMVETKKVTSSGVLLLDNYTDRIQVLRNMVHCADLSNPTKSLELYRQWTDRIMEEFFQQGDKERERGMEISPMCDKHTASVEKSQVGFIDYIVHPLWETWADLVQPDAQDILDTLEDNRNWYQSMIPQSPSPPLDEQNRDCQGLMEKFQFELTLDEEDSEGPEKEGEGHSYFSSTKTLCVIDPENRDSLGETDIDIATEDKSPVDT
Chain of Lysosomal acid glucosylceramidase (Homo sapiens) (P04062 whole entry, looked up): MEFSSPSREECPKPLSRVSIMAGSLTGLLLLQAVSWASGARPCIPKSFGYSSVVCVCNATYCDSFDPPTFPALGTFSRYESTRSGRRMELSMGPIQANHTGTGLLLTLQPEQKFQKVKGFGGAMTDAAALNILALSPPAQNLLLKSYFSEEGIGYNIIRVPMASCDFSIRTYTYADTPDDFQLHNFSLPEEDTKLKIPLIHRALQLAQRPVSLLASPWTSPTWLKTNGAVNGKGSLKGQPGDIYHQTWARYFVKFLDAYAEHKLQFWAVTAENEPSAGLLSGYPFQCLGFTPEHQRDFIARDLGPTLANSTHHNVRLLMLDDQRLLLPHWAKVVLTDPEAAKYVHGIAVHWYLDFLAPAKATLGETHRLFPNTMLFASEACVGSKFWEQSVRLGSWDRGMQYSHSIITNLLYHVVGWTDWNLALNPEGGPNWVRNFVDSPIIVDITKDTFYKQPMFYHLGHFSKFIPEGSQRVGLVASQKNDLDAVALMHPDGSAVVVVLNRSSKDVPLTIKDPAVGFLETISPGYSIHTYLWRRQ
Chain of Cytochrome P450 3A4 (Homo sapiens) (P08684 whole entry, looked up): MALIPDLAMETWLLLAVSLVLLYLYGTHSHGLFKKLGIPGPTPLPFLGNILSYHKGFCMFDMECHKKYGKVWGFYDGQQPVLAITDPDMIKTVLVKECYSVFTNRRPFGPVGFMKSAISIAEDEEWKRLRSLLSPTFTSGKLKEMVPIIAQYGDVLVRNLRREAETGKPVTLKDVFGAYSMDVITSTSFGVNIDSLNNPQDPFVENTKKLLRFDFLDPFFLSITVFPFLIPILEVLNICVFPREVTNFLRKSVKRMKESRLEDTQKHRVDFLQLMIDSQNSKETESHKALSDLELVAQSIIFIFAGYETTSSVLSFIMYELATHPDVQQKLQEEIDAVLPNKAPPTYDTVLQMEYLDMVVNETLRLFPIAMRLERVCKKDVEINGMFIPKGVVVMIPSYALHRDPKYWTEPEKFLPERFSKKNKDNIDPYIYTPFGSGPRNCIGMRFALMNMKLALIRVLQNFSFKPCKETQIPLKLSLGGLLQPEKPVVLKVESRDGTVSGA

COc1ccc(C(=O)N2CCC3(CC2)CCN(c2cccc(-c4ccccc4)c2)CC3)cc1
inactive: Potency [1] > 11.4 µM | activity change, negative = inhibition [2] 10.6% | activity change, negative = inhibition [3] -6.4% | activity, negative = inhibition [4] -19% | Potency [5] > 46 µM | Potency [6] | Potency [7] | outcome [8]

Cc1noc(C)c1C(=O)N1CCC2(CCCN(c3ncccn3)C2)CC1
inactive: Potency [1] > 11.4 µM | activity change, negative = inhibition [2] -6.23% | activity change, negative = inhibition [3] 7.66% | activity, negative = inhibition [4] -4.43% | Potency [5] > 46 µM | Potency [6] | Potency [7] | outcome [8]

COCC(=O)N1CCC2(CCCN(c3ccccn3)C2)CC1
inactive: Potency [1] > 11.4 µM | activity change, negative = inhibition [2] 0.674% | activity change, negative = inhibition [3] -15.3% | activity, negative = inhibition [4] 11.7% | Potency [5] > 46 µM | Potency [6] | Potency [7] | outcome [8]

O=C(c1csnn1)N1CCC[C@@]2(CCN(c3cccc(-c4ccccc4)c3)C2)C1
inactive: Potency [1] > 11.4 µM | activity change, negative = inhibition [2] -28.1% | activity change, negative = inhibition [3] 12.1% | activity, negative = inhibition [4] 6.22% | Potency [5] > 46 µM | Potency [6] | Potency [7] | outcome [8]

O=C(c1cccc(F)c1)N1CCC2(CC1)CN(C(c1ccccc1)c1ccccc1)C2
inactive: Potency [1] > 11.4 µM | activity change, negative = inhibition [2] 16.8% | activity change, negative = inhibition [3] -27.5% | activity, negative = inhibition [4] -17.5% | Potency [5] > 46 µM | Potency [6] | Potency [7] | outcome [8]

O=C(c1csnn1)N1CCC[C@@]2(CCN(c3ccccc3)C2)C1
inactive: Potency [1] > 11.4 µM | activity change, negative = inhibition [2] -5.43% | activity change, negative = inhibition [3] -8.4% | activity, negative = inhibition [4] -7.17% | Potency [5] > 46 µM | Potency [6] | Potency [7] | outcome [8]

O=C(Nc1ccccc1)N1CCC2(CCNCC2)CC1
inactive: Potency [1] > 11.4 µM | activity change, negative = inhibition [2] -1.92% | activity change, negative = inhibition [3] -7.88% | activity, negative = inhibition [4] 10.8% | Potency [5] > 46 µM | Potency [6] | Potency [7] | outcome [8]

O=C(Nc1cccc(F)c1)N1CC2(CCN(C(=O)c3ccncc3)CC2)C1
inactive: Potency [1] > 11.4 µM | activity change, negative = inhibition [2] -11.4% | activity change, negative = inhibition [3] 9.26% | activity, negative = inhibition [4] 1.8% | Potency [5] > 46 µM | Potency [6] | Potency [7] | outcome [8]

O=C(c1ccco1)N1CCC2(CCCN(c3ncccn3)C2)CC1
inactive: Potency [1] > 11.4 µM | activity change, negative = inhibition [2] 3.88% | activity change, negative = inhibition [3] -1.96% | activity, negative = inhibition [4] -7% | Potency [5] > 46 µM | Potency [6] | Potency [7] | outcome [8]

COc1ccc(C(=O)N2CCC3(CCCN(C(=O)NC(C)C)C3)CC2)cc1
inactive: Potency [1] > 11.4 µM | activity change, negative = inhibition [2] -3.27% | activity change, negative = inhibition [3] 2.69% | activity, negative = inhibition [4] 0.47% | Potency [5] > 46 µM | Potency [6] | Potency [7] | outcome [8]

COc1ccc(C(=O)N2CCC[C@@]3(CCN(Cc4ccccc4OC)C3)C2)cc1
inactive: Potency [1] > 11.4 µM | activity change, negative = inhibition [2] 11.7% | activity change, negative = inhibition [3] -18.6% | activity, negative = inhibition [4] 5.47% | Potency [5] > 46 µM | Potency [6] | Potency [7] | outcome [8]

COCC(=O)N1CCC2(CCN(Cc3cc(C(F)(F)F)cc(C(F)(F)F)c3)CC2)CC1
inactive: Potency [1] > 11.4 µM | activity change, negative = inhibition [2] 4.92% | activity change, negative = inhibition [3] -3.18% | activity, negative = inhibition [4] 8.32% | Potency [5] > 46 µM | Potency [6] | Potency [7] | outcome [8]

COc1cccc(Cn2c(=O)c(-c3ccc(F)c(F)c3)nc3cncnc32)c1
inactive: Potency [1] > 11.4 µM | activity change, negative = inhibition [2] -5.97% | activity change, negative = inhibition [3] -0.724% | activity, negative = inhibition [4] 2.07% | Potency [9] > 9.22 µM | Potency [5] > 46 µM | Potency [7] | outcome [8]

N#Cc1ccc(CN2CC[C@@]3(CCCN(C(=O)c4ccco4)C3)C2)cc1
inactive: Potency [1] > 11.4 µM | activity change, negative = inhibition [2] 0.694% | activity change, negative = inhibition [3] -6.92% | activity, negative = inhibition [4] 12.6% | Potency [5] > 46 µM | Potency [6] | Potency [7] | outcome [8]

COc1ccc(C(=O)N2CCC[C@@]3(CCN(C(=O)Nc4cccc(F)c4)C3)C2)cc1
inactive: Potency [1] > 11.4 µM | activity change, negative = inhibition [2] -10.8% | activity change, negative = inhibition [3] 2.1% | activity, negative = inhibition [4] -4.78% | Potency [5] > 46 µM | Potency [6] | Potency [7] | outcome [8]

COc1ncc2nc(-c3cc(F)cc(F)c3)c(=O)n(Cc3cccs3)c2n1
inactive: Potency [1] > 11.4 µM | activity change, negative = inhibition [2] 14.2% | activity change, negative = inhibition [3] -10.4% | activity, negative = inhibition [4] 4.55% | Potency [9] > 9.22 µM | Potency [6] | Potency [7] | outcome [8]

O=c1c(-c2cccc(F)c2)nc2cncnc2n1Cc1ccccc1
inactive: Potency [1] > 11.4 µM | activity change, negative = inhibition [2] -7.86% | activity change, negative = inhibition [3] -7.28% | activity, negative = inhibition [4] -8.08% | Potency [9] > 9.22 µM | Potency [5] > 46 µM | Potency [10] | outcome [8]

N#Cc1ccc(CN2CC3(CCN(C(=O)c4csnn4)CC3)C2)cc1
inactive: Potency [1] > 11.4 µM | activity change, negative = inhibition [2] -0.499% | activity change, negative = inhibition [3] -22.3% | activity, negative = inhibition [4] 5.17% | Potency [5] > 46 µM | Potency [6] | Potency [7] | outcome [8]
